Source: PubChem BioAssay (NCATS)
Records with an inconclusive call do not appear. Entries that show only a call come without a potency. A number with no mark means an inactive call. Activity calls are given as the source filed them. Calls come from the whole dose curve; as a rule, active = well fitted curve in the direction sought with a large enough effect; inconclusive = small, poorly fitted or top-dose-only effect, or another doubt; inactive = no such curve, though single readings can be large; an effect the other way counts as inactive or inconclusive.

Tests used:
[1] = qHTS of pediatric cancer cell lines to identify multiple opportunities for drug repurposing: Primary screen for SJ-GBM2 cells (AID 1347091); note: potency is the fitted concentration of half-maximal effect
Summary of the method: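 Viability measured as metabolically active cells via CellTiter-Glo luminescence following 48 hours of compound exposure, 11-point dilutions in confirmatory testing. 500-1,000 cells/well plated 5 hours before dosing; controls were DMSO and 2.3 µM bortezomib.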

[2] = qHTS of pediatric cancer cell lines to identify multiple opportunities for drug repurposing: Primary screen for A673 cells (AID 1347092); note: nearly all actives have a fitted effect of over 45% in size; note: potency is the fitted concentration of half-maximal effect
Summary of the method: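 Cells are plated, rested 5 h, dosed by pintool, incubated 48 h, then lysed with CellTiter-Glo and read by luminescence. DMSO is the neutral control; bortezomib at 2.3 uM final is the positive control.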

[3] = qHTS of pediatric cancer cell lines to identify multiple opportunities for drug repurposing: Primary screen for SK-N-MC cells (AID 1347093); note: potency is the fitted concentration of half-maximal effect; for activity change, negative = cytotoxic: series mostly up to about 46 µM
Summary of the method: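 Metabolically active cells were quantified by ATP-dependent luminescence (CellTiter-Glo, 15 min at room temperature) following 48 h treatment. Cells had been plated at 500-1,000 per well and settled for 5 h beforehand.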

[4] = qHTS of pediatric cancer cell lines to identify multiple opportunities for drug repurposing: Primary screen for BT-37 cells (AID 1347094); note: potency is the fitted concentration of half-maximal effect; for activity change, negative = cytotoxic: series mostly up to about 57 µM
Summary of the method: (§1)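 Plated cells (500-1,000 per well, growth media) were allowed to settle for 5 hours, treated with compound dilutions for 48 hours, then lysed with CellTiter-Glo for 15 min at room temperature before luminescence reading.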

[5] = qHTS of pediatric cancer cell lines to identify multiple opportunities for drug repurposing: Primary screen for NB-EBc1 cells (AID 1347095); note: potency is the fitted concentration of half-maximal effect
Summary of the method: as §1

[6] = qHTS of pediatric cancer cell lines to identify multiple opportunities for drug repurposing: Primary screen for U-2 OS cells (AID 1347096); note: nearly all actives have a fitted effect of over 50% in size; note: potency is the fitted concentration of half-maximal effect
Summary of the method: (§2)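 Viability after 48 h compound treatment at 37C, 500-1,000 cells/well, read as ATP luminescence with CellTiter-Glo. Primary screens used 11-point (MIPE, 0.78 nM-46 µM) or 8-point (NPC, 0.59 nM-46 µM) final concentrations; follow-up screens used 11-point dilutions.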

[7] = qHTS of pediatric cancer cell lines to identify multiple opportunities for drug repurposing: Primary screen for Saos-2 cells (AID 1347097); note: nearly all actives have a fitted effect of over 40% in size; note: potency is the fitted concentration of half-maximal effect
Summary of the method: as §1

[8] = qHTS of pediatric cancer cell lines to identify multiple opportunities for drug repurposing: Primary screen for SK-N-SH cells (AID 1347098); note: nearly all actives have a fitted effect of over 65% in size; note: potency is the fitted concentration of half-maximal effect;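 for activity change, negative = cytotoxic: DMSO served as neutral control and bortezomib at 2.3 µM as positive control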
Summary of the method: (§3)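 Cells (500-1,000/well) rested 5 h, then received compounds for 48 h; metabolically active cells were measured by CellTiter-Glo luminescence. Final concentrations spanned up to 46 µM (MIPE, 11-point) or 0.59 nM-46 µM (NPC, 8-point) in primary screens, 11-point in follow-ups.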

[9] = qHTS of pediatric cancer cell lines to identify multiple opportunities for drug repurposing: Primary screen for NB1643 cells (AID 1347099); note: nearly all actives have a fitted effect of over 50% in size; note: potency is the fitted concentration of half-maximal effect
Summary of the method: as §1

[10] = qHTS of pediatric cancer cell lines to identify multiple opportunities for drug repurposing: Primary screen for LAN-5 cells (AID 1347100); note: potency is the fitted concentration of half-maximal effect
Summary of the method: as §2

[11] = qHTS of pediatric cancer cell lines to identify multiple opportunities for drug repurposing: Primary screen for BT-12 cells (AID 1347101); note: nearly all actives have a fitted effect of over 25% in size; note: potency is the fitted concentration of half-maximal effect
Summary of the method: as §3

[12] = qHTS of pediatric cancer cell lines to identify multiple opportunities for drug repurposing: Primary screen for Rh18 cells (AID 1347102); note: nearly all actives have a fitted effect of over 65% in size; note: potency is the fitted concentration of half-maximal effect
Summary of the method: as §2

[13] = qHTS of pediatric cancer cell lines to identify multiple opportunities for drug repurposing: Primary screen for OHS-50 cells (AID 1347103); note: nearly all actives have a fitted effect of over 40% in size; note: potency is the fitted concentration of half-maximal effect
Summary of the method: as §3

[14] = qHTS of pediatric cancer cell lines to identify multiple opportunities for drug repurposing: Primary screen for RD cells (AID 1347104); note: nearly all actives have a fitted effect of over 55% in size; note: potency is the fitted concentration of half-maximal effect
Summary of the method: as §1

[15] = qHTS of pediatric cancer cell lines to identify multiple opportunities for drug repurposing: Primary screen for MG 63 (6-TG R) cells (AID 1347105); note: nearly all actives have a fitted effect of over 50% in size
Summary of the method: as §1

[16] = qHTS of pediatric cancer cell lines to identify multiple opportunities for drug repurposing: Primary screen for control Hh wild type fibroblast cells (AID 1347106); note: nearly all actives have a fitted effect of over 55% in size; note: potency is the fitted concentration of half-maximal effect;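 for activity change, negative = cytotoxic: series mostly up to about 46 µM; a drop in luminescence marks cytotoxicity and a rise apparent proliferation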
Summary of the method: as §2

[17] = qHTS of pediatric cancer cell lines to identify multiple opportunities for drug repurposing: Primary screen for Rh30 cells (AID 1347107); note: series mostly up to about 46 µM; nearly all actives have a fitted effect of over 75% in size
Summary of the method: as §2

[18] = qHTS of pediatric cancer cell lines to identify multiple opportunities for drug repurposing: Primary screen for Rh41 cells (AID 1347108); note: nearly all actives have a fitted effect of over 70% in size; note: potency is the fitted concentration of half-maximal effect;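 for activity change, negative = cytotoxic: series mostly up to about 46 µM; luminescence drop marks cytotoxic hits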
Summary of the method: as §1

Structure (SMILES): CC1CN(c2cc3c(cc2F)c(=O)c(C(=O)O)cn3-c2ccc(F)cc2F)CCN1 (stereo unspecified)
- activity change, negative = cytotoxic [1]: 78.3% [at 4.84 µM]
- activity change, negative = cytotoxic [2]: -9.43% [at 4.84 µM]
- activity change, negative = cytotoxic [3]: 32.9% [at 4.84 µM]
- activity change, negative = cytotoxic [4]: 1.04% [at 6.03 µM]
- activity change, negative = cytotoxic [5]: 50.8% [at 4.84 µM]
- activity change, negative = cytotoxic [6]: -4.99% [at 4.84 µM]
- activity change, negative = cytotoxic [7]: 39.6% [at 4.84 µM]
- activity change, negative = cytotoxic [8]: -4.88% [at 6 µM]
- activity change, negative = cytotoxic [9]: -5.39% [at 4.84 µM]
- activity change, negative = cytotoxic [10]: 1.81% [at 4.84 µM]
- activity change, negative = cytotoxic [11]: -6.89% [at 6.03 µM]
- activity change, negative = cytotoxic [12]: -0.484% [at 4.84 µM]
- activity change, negative = cytotoxic [13]: 83% [at 6.18 µM]
- activity change, negative = cytotoxic [14]: -4.55% [at 4.84 µM]
- activity change, negative = cytotoxic [15]: 29.5% [at 4.84 µM]
- activity change, negative = cytotoxic [16]: -8.43% [at 4.84 µM]
- activity change, negative = cytotoxic [17]: 5.93% [at 4.84 µM]
- activity change, negative = cytotoxic [18]: 11.4% [at 4.84 µM]

Structure (SMILES): CN1N=C(C(N)=O)CCC1=O
- Potency [1]: inactive
- Potency [2]: inactive
- Potency [3]: inactive
- Potency [4]: inactive
- Potency [5]: inactive
- Potency [6]: inactive
- Potency [7]: inactive
- Potency [8]: inactive
- Potency [9]: inactive
- Potency [10]: inactive
- Potency [11]: inactive
- Potency [13]: inactive
- Potency [14]: inactive
- Potency [15]: inactive
- Potency [16]: inactive
- Potency [17]: inactive
- Potency [18]: inactive

Structure (SMILES): CC(=O)OCC(=O)Nc1cc(C#N)cc(NC(=O)COC(C)=O)c1Cl
- Potency [1]: inactive
- Potency [2]: inactive
- Potency [3]: inactive
- Potency [4]: inactive
- Potency [6]: inactive
- Potency [7]: inactive
- Potency [8]: inactive
- Potency [9]: inactive
- Potency [11]: inactive
- Potency [12]: inactive
- Potency [13]: inactive
- Potency [15]: inactive
- Potency [16]: inactive
- Potency [17]: inactive
- Potency [18]: inactive

Structure (SMILES): O=C(O)Cn1c(=O)n(Cc2ccc(Br)cc2F)c(=O)c2ccc(Cl)cc21
- Potency [1]: inactive
- Potency [2]: inactive
- Potency [3]: inactive
- Potency [4]: inactive
- Potency [5]: inactive
- Potency [6]: inactive
- Potency [7]: inactive
- Potency [8]: inactive
- Potency [9]: inactive
- Potency [10]: inactive
- Potency [11]: inactive
- Potency [12]: inactive
- Potency [14]: inactive
- Potency [16]: inactive
- Potency [17]: inactive
- Potency [18]: inactive

Structure (SMILES): O=C(OCC1(COC(=O)c2cccnc2)CCCC(COC(=O)c2cccnc2)(COC(=O)c2cccnc2)C1O)c1cccnc1
- Potency [1]: inactive
- Potency [2]: inactive
- Potency [3]: inactive
- Potency [4]: inactive
- Potency [5]: inactive
- Potency [6]: inactive
- Potency [7]: inactive
- Potency [8]: inactive
- Potency [9]: inactive
- Potency [10]: inactive
- Potency [11]: inactive
- Potency [12]: inactive
- Potency [13]: inactive
- Potency [14]: inactive
- Potency [15]: inactive
- Potency [16]: inactive
- Potency [17]: inactive
- Potency [18]: inactive

Structure (SMILES): Nc1ccc2c(c1)CN1C(=O)c3ccccc3C1=N2
- Potency [1]: inactive
- Potency [5]: 0.651 µM (active)
- Potency [16]: inactive

Structure (SMILES): CCCCCCCCCCCCCCCCCCNC(=O)OC1CCN(C(=O)OC[C@H](COC(=O)N(Cc2cccc[n+]2CC)C(=O)c2ccccc2OC)OC)CC1
- Potency [2]: 8.41 µM (active)
- Potency [3]: 8.41 µM (active)
- Potency [4]: 21.9 µM (active)
- Potency [11]: 8.71 µM (active)
- Potency [13]: 11 µM (active)
- Potency [14]: 23.7 µM (active)
- Potency [16]: inactive

Structure (SMILES): CC(C)(c1ccc(O)cc1)c1ccc(O)cc1
- Potency [1]: inactive
- Potency [2]: inactive
- Potency [4]: inactive
- Potency [5]: inactive
- Potency [6]: inactive
- Potency [9]: inactive
- Potency [10]: inactive
- Potency [14]: inactive
- Potency [16]: inactive
- Potency [17]: inactive

Structure (SMILES): CC(C)=CCNc1ncnc2c1ncn2[C@@H]1O[C@H](CO)[C@@H](O)[C@H]1O
- Potency [2]: 2.66 µM (active)
- Potency [3]: 3.76 µM (active)
- Potency [4]: 6.17 µM (active)
- Potency [6]: 21.1 µM (active)
- Potency [8]: 5.45 µM (active)
- Potency [9]: 5.31 µM (active)
- Potency [10]: 5.96 µM (active)
- Potency [14]: 13.3 µM (active)
- Potency [16]: 8.41 µM (active)
- Potency [18]: 6.68 µM (active)

Structure (SMILES): NC(=O)C1(N2CCCCC2)CCN(CCCN2c3ccccc3CCc3ccc(Cl)cc32)CC1
- Potency [7]: 21.1 µM (active)
- Potency [8]: 13.7 µM (active)
- Potency [11]: 19.5 µM (active)
- Potency [13]: 24.6 µM (active)

Structure (SMILES): C[C@@H](O[C@H]1OCCN(Cc2n[nH]c(=O)[nH]2)[C@H]1c1ccc(F)cc1)c1cc(C(F)(F)F)cc(C(F)(F)F)c1
- Potency [1]: 21.1 µM (active)
- Potency [4]: 21.9 µM (active)
- Potency [5]: 18.8 µM (active)
- Potency [7]: 11.9 µM (active)
- Potency [8]: 34.4 µM (active)
- Potency [11]: 15.5 µM (active)
- Potency [12]: 23.7 µM (active)
- Potency [13]: 27.6 µM (active)
- Potency [14]: 26.6 µM (active)
- Potency [16]: inactive
- Potency [17]: inactive

Structure (SMILES): Nc1nc2ccccc2n1Cc1ccc(F)cc1
- Potency [1]: inactive
- Potency [3]: inactive
- Potency [4]: inactive
- Potency [5]: inactive
- Potency [6]: inactive
- Potency [7]: inactive
- Potency [8]: inactive
- Potency [9]: inactive
- Potency [12]: inactive
- Potency [13]: 17.4 µM (active)
- Potency [14]: inactive
- Potency [15]: inactive
- Potency [16]: inactive
- Potency [17]: inactive

Structure (SMILES): CC[C@@H]([C@H](C)O)n1ncn(-c2ccc(N3CCN(c4ccc(OC[C@@H]5CO[C@@](Cn6cncn6)(c6ccc(F)cc6F)C5)cc4)CC3)cc2)c1=O
- Potency [1]: 18.8 µM (active)
- Potency [5]: 21.1 µM (active)
- Potency [8]: inactive
- Potency [12]: inactive
- Potency [13]: 13.8 µM (active)
- Potency [16]: inactive
- Potency [17]: inactive

Structure (SMILES): CC(NCCC(c1ccccc1)c1ccccc1)c1ccccc1 (stereo unspecified)
- Potency [8]: 27.3 µM (active)
- Potency [10]: 23.7 µM (active)
- Potency [11]: 27.6 µM (active)
- Potency [13]: 17.4 µM (active)
- Potency [16]: inactive

Structure (SMILES): N#C/C(=C1/SC[C@@H](c2ccc(Cl)cc2Cl)S1)n1ccnc1
- Potency [3]: 11.9 µM (active)
- Potency [6]: inactive
- Potency [12]: inactive
- Potency [15]: inactive
- Potency [16]: inactive
- Potency [17]: inactive

Structure (SMILES): Nc1cc(C(F)(F)F)ccc1S
- Potency [1]: inactive
- Potency [2]: 21.1 µM (active)
- Potency [4]: inactive
- Potency [10]: inactive
- Potency [15]: inactive
- Potency [17]: inactive

Structure (SMILES): CCCCN(CCN(CCCC)C(=O)N1CCOCC1)C(=O)N1CCOCC1
- Potency [1]: inactive
- Potency [4]: inactive
- Potency [6]: inactive
- Potency [7]: 23.7 µM (active)
- Potency [10]: inactive
- Potency [12]: inactive
- Potency [14]: inactive
- Potency [15]: inactive
- Potency [17]: inactive
